Data published in PMC7819943, “Rice protein-binding microarrays: a tool to detect cis-acting elements near promoter regions in rice”.
In all, about 68,000 sequences were measured (“fluorescence intensity (a.u.)”: median about 9,100, highest 2% from about 16,000 on). The sample holds the highest values, similar sequences and a random draw of the others, so the mix is not that of the screen.

biological target: OsWRKY34 (Oryza sativa, UniProt Q0JBA9 1-250); experiment: protein-binding microarray (RPBM); PBS, 2% BSA, 51.3 ng/ul salmon testes DNA, 50 uM zinc acetate, 200 nM TF, 25 C, 1 h; high values mean tight binding; conditions: protein: recombinant; tags: N-terminal polyhistidine and DsRed monomer fusion (pET32a); label: CyDye5-dUTP incorporated in the synthesized complementary strand; 3' TTTTT single-stranded linker to array surface; dsDNA, one strand shown
Sequence (Q0JBA9 entry or part of it): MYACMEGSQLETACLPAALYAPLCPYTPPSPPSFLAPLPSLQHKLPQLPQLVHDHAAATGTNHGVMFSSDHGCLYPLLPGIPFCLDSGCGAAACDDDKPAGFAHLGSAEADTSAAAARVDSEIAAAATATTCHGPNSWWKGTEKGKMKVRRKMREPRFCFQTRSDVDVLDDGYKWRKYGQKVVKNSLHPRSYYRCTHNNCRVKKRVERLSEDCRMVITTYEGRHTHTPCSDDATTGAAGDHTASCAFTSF
Procedure, shortened: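 The binding signal is fluorescence intensity per feature, in arbitrary units, read on an Axon 4000B scanner. Polyhistidine- and DsRed-tagged transcription factors (N-terminal fusions) from E. coli BL21-CodonPlus were purified on Ni–NTA and applied at 200 nM for 1 h at 25 °C to a double-stranded, BSA-blocked custom Agilent array in buffer with 50 µM zinc acetate.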

| Sequence | binding signal |
| --- | --- |
| ACTTTTACATAGAATTTTTTTTTGAACACACCGTTTAGCACGGAGTCACCTAGTGCAG | 8510 fluorescence intensity (a.u.) |
| CTTTGCTTGGTTGCTTGTGTTGTGTGCTGTGCTGTGCAGTCGGAGTCACCTAGTGCAG | 8220 fluorescence intensity (a.u.) |
| ATTTTCGTGTTATTTTTGGTTCTGGTTGATTGATCGATTTCGGAGTCACCTAGTGCAG | 12900 fluorescence intensity (a.u.) |
| ACTTTGTAGCCCAATAACCACTATTTGATTCAACAGGTTTCGGAGTCACCTAGTGCAG | 9900 fluorescence intensity (a.u.) |
| CTGGCTCGCTCTCTCTCTCTCTCTCGTGGTGTGGTGTGGACGGAGTCACCTAGTGCAG | 9310 fluorescence intensity (a.u.) |
| AGCCAACCACACACAATGAACCATACCACAGTTACCACAGCGGAGTCACCTAGTGCAG | 10100 fluorescence intensity (a.u.) |
| GCAGTACACTGATACGATACAATCGTTGACTGTTTCAGGACGGAGTCACCTAGTGCAG | 9230 fluorescence intensity (a.u.) |
| GAGGAGGAGGTGGAGCTACTGGTGGTGGTGGTGGTGGTGGCGGAGTCACCTAGTGCAG | 16200 fluorescence intensity (a.u.) |
| TGTCCGGTATTTTAAGTTTAGGGTGAGTAATATCTGGTTTCGGAGTCACCTAGTGCAG | 10600 fluorescence intensity (a.u.) |
| GGCCATAGCGTGTATTGTTGTGTTTGTGTGTAAAATTTTTCGGAGTCACCTAGTGCAG | 11300 fluorescence intensity (a.u.) |
| TATATATACACACACACACAAACACACACACACACACACACGGAGTCACCTAGTGCAG | 8720 fluorescence intensity (a.u.) |
| GGAGCATGTTCAACCATTCATTGTTTTCTCTATTGCATAACGGAGTCACCTAGTGCAG | 8070 fluorescence intensity (a.u.) |
| TCTCAGCGGCCCGAACCTGTCTACGTCGCCCGTGTCTTGTCGGAGTCACCTAGTGCAG | 11200 fluorescence intensity (a.u.) |
| CGACTCCGACCTCTGCTCTCTTCCTTTTACACCCCATATCCGGAGTCACCTAGTGCAG | 11100 fluorescence intensity (a.u.) |
| GGCTGCCCGCTCCTACATCCACATGCATGCTTCACACTGCCGGAGTCACCTAGTGCAG | 8330 fluorescence intensity (a.u.) |
| AGATGACGCCGTTGACTTTTTATCACATGTTTAACCATTCCGGAGTCACCTAGTGCAG | 42300 fluorescence intensity (a.u.) |
| GCGTTTTTGTCTCTCTGCTCTCTGCTGCTGCTGCTGGGTCCGGAGTCACCTAGTGCAG | 11300 fluorescence intensity (a.u.) |
| CTGGTCGTCGCTGCTCCGCGTGCCGGTCGGGGTGGGTGGGCGGAGTCACCTAGTGCAG | 20100 fluorescence intensity (a.u.) |
| TTTCATGTCGCTCCTTGTCGTTGCTGCTCTTTGGGTGCAACGGAGTCACCTAGTGCAG | 11100 fluorescence intensity (a.u.) |
| TCGTTTCAAAATACTTGACACCGTTGACTTTTTAGTACGTCGGAGTCACCTAGTGCAG | 23300 fluorescence intensity (a.u.) |

| Sequence | binding signal |
| --- | --- |
| GCGTGTGTTGTGAGATGTATTATGTTGTGCTTTGTATTTTCGGAGTCACCTAGTGCAG | 14900 fluorescence intensity (a.u.) |
| ACGCGCGCTACATTCTCCACCTCTCCACCATTCCAAACTGCGGAGTCACCTAGTGCAG | 9850 fluorescence intensity (a.u.) |
| TCTCTCTCTCGTGCGTCACCTCCTCGCGTGCTCAGCGCCGCGGAGTCACCTAGTGCAG | 8780 fluorescence intensity (a.u.) |
| CTAGCTGAAGACTTGTGCATGCAGTTTACACCTTTTATCTCGGAGTCACCTAGTGCAG | 9280 fluorescence intensity (a.u.) |
| AACTAACTGGCACGCCCTCATATCACCAACCTTTGGACCTCGGAGTCACCTAGTGCAG | 8560 fluorescence intensity (a.u.) |
| GGTTTGTTTGGAGGCGCAATGTTTCTCACCCTGTCGTTCCCGGAGTCACCTAGTGCAG | 12700 fluorescence intensity (a.u.) |
| CCCGCACCGCAACACGCACACCCACGCGCACGCACAAACCCGGAGTCACCTAGTGCAG | 8060 fluorescence intensity (a.u.) |
| GGGTGGGAGGGAGGGAGTACATGGTAAGGCCATTCAACAGCGGAGTCACCTAGTGCAG | 20200 fluorescence intensity (a.u.) |
| CGAGTCTTTTGTGCGGGTGGTTGGGGCGTGGGCGGTGGCGCGGAGTCACCTAGTGCAG | 23100 fluorescence intensity (a.u.) |
| TATACTTGTTGGCTGCTGCTTTGTGTGTGGTGTGTTGTTTCGGAGTCACCTAGTGCAG | 10400 fluorescence intensity (a.u.) |
| GATCCTATCATTTTCAACGATGTTAAATCGTCACAGGCTTCGGAGTCACCTAGTGCAG | 8310 fluorescence intensity (a.u.) |
| CTTGTAGCTGTAATTCCCTATTGTTGTTTTTCGGTACTGTCGGAGTCACCTAGTGCAG | 13200 fluorescence intensity (a.u.) |
| TTGCTTTCCTTGGCCTCACGCTTGTTCCATGTTAGTTCGACGGAGTCACCTAGTGCAG | 16100 fluorescence intensity (a.u.) |
| ACTTTTCGCTTTTTATATTTGCATAATTTTTTTCAATAAGCGGAGTCACCTAGTGCAG | 8150 fluorescence intensity (a.u.) |
| CTCTTAGCAATGCTGACTGGTCCGATCAAAGTCAACGGTTCGGAGTCACCTAGTGCAG | 8730 fluorescence intensity (a.u.) |
| CTTTGCTCACTCTTTCTTTTCTCTTCAGGTCTCCATTCTTCGGAGTCACCTAGTGCAG | 12200 fluorescence intensity (a.u.) |
| TCCGCCCTCTGACCGCGGCGCCAAAGCTCCTCCGCGCGCGCGGAGTCACCTAGTGCAG | 8030 fluorescence intensity (a.u.) |
| AAGTTTTTGGGTAGTGCTTTTGCGCGCTTTCTCTTGGCTGCGGAGTCACCTAGTGCAG | 8150 fluorescence intensity (a.u.) |
| ATCAGCCTCATGCCCTTGTAGTCCATCGATCTGTCAGATCCGGAGTCACCTAGTGCAG | 13300 fluorescence intensity (a.u.) |
